The text below walks through data of ChEMBL document CHEMBL3988442, “University of Dundee, Small-Polar-MMV Screening Library” (2021).

Assay [1] has as its target T1, Aspartate--tRNA(Asp/Asn) ligase (Mycobacterium tuberculosis (strain ATCC 25618 / H37Rv)) (UniProt P9WFW3). Further: in the data most compounds retested in dose-response had high values.
T1 sequence (whole entry): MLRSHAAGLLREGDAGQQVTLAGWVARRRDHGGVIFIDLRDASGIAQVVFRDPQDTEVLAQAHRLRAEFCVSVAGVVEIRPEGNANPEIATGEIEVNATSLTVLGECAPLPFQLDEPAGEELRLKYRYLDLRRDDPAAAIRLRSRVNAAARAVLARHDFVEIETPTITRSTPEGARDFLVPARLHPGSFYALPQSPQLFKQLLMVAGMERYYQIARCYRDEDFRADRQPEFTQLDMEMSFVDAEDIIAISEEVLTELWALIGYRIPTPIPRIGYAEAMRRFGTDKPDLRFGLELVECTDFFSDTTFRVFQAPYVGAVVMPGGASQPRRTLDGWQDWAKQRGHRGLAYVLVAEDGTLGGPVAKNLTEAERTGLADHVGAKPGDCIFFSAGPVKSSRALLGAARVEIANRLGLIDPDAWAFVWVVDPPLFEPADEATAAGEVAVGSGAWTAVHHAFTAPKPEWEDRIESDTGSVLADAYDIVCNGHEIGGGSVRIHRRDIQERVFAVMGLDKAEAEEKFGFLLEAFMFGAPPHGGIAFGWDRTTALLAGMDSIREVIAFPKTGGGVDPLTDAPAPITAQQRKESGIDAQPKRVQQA
The assay is described as follows: Assay for Asp RNA synthetase-1 from Mycobacterium tuberculosis. Format: functional. On the set-up: scale not given: direction of the effect not stated beside the values. The settings on record: 30 µM.

Assay [2] has as its target Shiga toxin 2 (Escherichia coli O157:H7) (UniProt P09385+P09386). Nature of the assay: E. coli 0.157:H7 Shiga Toxin SOP - stx2 screening assay. Format: functional. On the set-up: scale not given: direction of the effect not stated beside the values. Conditions: 30 µM.

`Cc1cc(N2CCN(Cc3ccccc3)CC(O)C2)cc(C)n1` (configuration not stated): the Percent Effect in assay [1] was -5.25%; in assay [2], -16.3%.
In the same order, the values of `CNS(=O)(=O)c1cccc(C(C)NCc2ccccc2)c1` (configuration not stated) are -1.42% and -14.4%.
For `Cc1nc(CNCC2CCCN2c2cccnn2)cs1` (configuration not stated), the Percent Effect in assay [1] was -0.7%; in assay [2], 15.4%.
With `Cn1cc(C2CCCN2Cc2csc(C(C)(C)C)n2)cn1` (configuration not stated), the Percent Effect in assay [1] was -4.83%; in assay [2] it was -11.7%.
As for `CN1CCN(C(=O)Cc2cccc(F)c2)Cc2cccnc21`, the Percent Effect was -2.05% in assay [1] and -29.8% in assay [2].
Turning to `Cc1cc(C)cc(NC(=O)CN2CCCC(n3cncn3)C2)c1` (configuration not stated), the Percent Effect in assay [1] is -0.903%; in assay [2], 12.2%.
Consider `CC(C)c1nc(C2CCCN2C(=O)c2cnc[nH]2)no1` (configuration not stated), for which the Percent Effect in assay [1] amounted to 0.204%; in assay [2], 26.7%.
In the same order, the values of `COC(=O)C(NC(=O)COC1CCCC1)c1cc(F)ccc1F` (configuration not stated) are -3.52% and -22.4%.
For `CCn1cnnc1CNC(=O)N1CCN(c2cccc(OC)c2)CC1`, the Percent Effect was 0.152% in assay [1] and -10.2% in assay [2].
For `Cn1cc(CN2CCCC3(CCN(Cc4cccnc4)C3=O)C2)cn1` (configuration not stated), in that order: -1.18% and -7.77%.
`Cc1c(C(=O)NC(C)C(C)C)nnn1-c1cccc2c1CCN(C)C2` (configuration not stated): the Percent Effect worked out at 2.19% in assay [1] and 3.53% in assay [2].
Consider `CN(Cc1cccc(Cl)c1)S(=O)(=O)N1CCOCC1`, for which the results for the Percent Effect in assay [1] and in assay [2] were 2.4% and 7.77%, respectively.
In the case of `O=C1CCC2(CCCN(C(=O)c3cscn3)C2)CN1CCc1c[nH]cn1` (configuration not stated), the results for the Percent Effect in assay [1] and in assay [2] were 3.83% and -12.3%, respectively.
As for `Cn1nnc2c1C(COCC1CC1)CN(C(=O)Cc1ccsc1)C2` (configuration not stated), the Percent Effect in assay [1] was -2.73%; in assay [2] it was -6.94%.
For `CC(NCC1=Cc2cc(Cl)ccc2OC1)c1nnc2n1CCCC2` (configuration not stated), the Percent Effect in assay [1] was 1.06%; in assay [2], -9.58%.
For the compound `c1ccc(-n2ccnc2)c(CNCC2CNc3ccnn3C2)c1` (configuration not stated), the Percent Effect in assay [1] was -5.71%; in assay [2], -13.1%.
As for `O=C(Nc1cc(F)ccc1OCC1CCCO1)N1CCCC1` (configuration not stated), the Percent Effect in assay [1] was -3.7%; in assay [2], 0.98%.
Turning to `CCn1nc(CC(C)C)cc1C(=O)NCCn1cccc1`, the Percent Effect is 3.71% in assay [1] and -3.77% in assay [2].
For the compound `CCOc1ncccc1NC(=O)NCC(O)c1ccccc1OC` (configuration not stated), the Percent Effect in assay [1] is -0.742%; in assay [2] it was -2.67%.
Regarding `Cc1nc2cc(C(=O)N3CCCC(n4cncn4)C3)ccc2n1C` (configuration not stated), the figures for the Percent Effect in assay [1] and in assay [2] were -8.92% and -28.5%, respectively.
In the same order, the values of `O=C(NCCOc1ccc(Cl)cc1)N1CCS(=O)(=O)CC1` are -4.21% and 5.32%.
With `CN(C)C(=O)N1C[C@@H]2COC[C@]2(CNS(C)(=O)=O)C1`, the figures for the Percent Effect in assay [1] and in assay [2] were -0.382% and -0.0161%, respectively.
As to `Cc1cccn2c(=O)cc(CN3CCCCC3Cn3cncn3)nc12` (configuration not stated), the Percent Effect was -0.0141% in assay [1] and -18.4% in assay [2].
Turning to `Cn1ccnc1CN1CCN(c2ccc(C#N)cn2)CC1`, the Percent Effect in assay [1] was 1.72%; in assay [2], -34.8%.
`CSCC(CCO)NC(=O)Nc1cc(C)ccc1C` (configuration not stated): the Percent Effect in assay [1] was 6.04%; in assay [2], -16.3%.
Take `CCOC(=O)N1CCN(c2nc(NCCCO)c3ccccc3n2)CC1`: the figures for the Percent Effect in assay [1] and in assay [2] were 1.68% and -29.9%, respectively.
With `O=C(Cc1ccc2c(c1)CCCC2)NCCc1ccccn1`, the Percent Effect in assay [1] amounted to 2.5%; in assay [2], 29.1%.
Take `CS(=O)(=O)NCc1n[nH]c2c1CCN(C(=O)c1ccsc1)C2`: the Percent Effect in assay [1] was 9.64%; in assay [2] it was -7.46%.
On to `CCC1CN(CC(=O)Nc2sccc2C#N)CCO1` (configuration not stated), for which the Percent Effect in assay [1] was -2.46%; in assay [2], 32.6%.
Consider `O=C(NCc1cnc2n1CCN(CC1CC1)CC2)C1CCC1`, for which the Percent Effect in assay [1] is -5.77%; in assay [2], 7.18%.
Consider `c1cc(CN2Cc3nnn(CC4CC4)c3C(COCC3CC3)C2)co1` (configuration not stated), for which the figures for the Percent Effect in assay [1] and in assay [2] were -1.45% and -2.53%, respectively.
Turning to `Cc1cc(C)c2cc(CNCc3ccccc3)c3nn(C)c(=O)n3c2c1`, the Percent Effect in assay [1] was -2.43%; in assay [2] it was -0.711%.
For the compound `c1cnc(-c2nc(CN3CCC(c4ccn[nH]4)CC3)cs2)nc1`, the Percent Effect in assay [1] is -0.495%; in assay [2] it was -11.4%.
With `O=C(Cc1ccc(F)cc1)N1CCCCC1c1ccn2ccnc2n1` (configuration not stated), the Percent Effect in assay [1] was -3.71%; in assay [2], 6.23%.
Take `O=C(NCCCO)C1CC(=O)N(c2n[nH]c3cccc(F)c23)C1` (configuration not stated): the Percent Effect in assay [1] was 0.29%; in assay [2] it was -34.7%.
`CC(CNCc1ccc(Cl)c(Cl)c1)Oc1ccccn1` (configuration not stated): the Percent Effect in assay [1] is -0.523%; in assay [2] it was -59.8%.
In the case of `CCc1cccc(N2CCC(NC(=O)c3cc[nH]n3)CC2)c1`, the Percent Effect is 7.15% in assay [1] and 18.9% in assay [2].
On to `Cc1cc(-c2nn(C)c(Cl)c2CN2Cc3ccccc3C(O)C2)no1` (configuration not stated), for which the Percent Effect in assay [1] came out at 8.53%; in assay [2] it was 43.3%.
For `COCCN1CC[C@@H]2O[C@@H](COCC(=O)N3CCCC3)CC[C@@H]21`, in that order: -4.13% and -8.7%.
For the compound `Cn1ncc2c1C(COCC1CC1)CN(Cc1ccc(F)cc1)C2` (configuration not stated), the Percent Effect is -2.09% in assay [1] and -5.43% in assay [2].
With `COc1c(CNC(c2nccn2C)C(C)C)c(C)nn1C` (configuration not stated), the figures for the Percent Effect in assay [1] and in assay [2] were 0.122% and 16.3%, respectively.
With `CN(CC1CCCO1)C1CCN(CCc2ccccn2)CC1` (configuration not stated), the figures for the Percent Effect in assay [1] and in assay [2] were 3.12% and -6.44%, respectively.
Take `CN1CCN(c2cc(CNC(=O)c3ccc(=O)n(C)c3)ccn2)CC1`: the Percent Effect in assay [1] is -4.9%; in assay [2], -0.684%.
For the compound `N#Cc1ncn(CC(=O)Nc2cc(Cl)ccc2F)n1`, the Percent Effect in assay [1] is 9.55%; in assay [2] it was -46.7%.
Regarding `Cn1cccc1-c1cc(C(=O)N2CC(c3cccnc3)C2)[nH]n1`, the Percent Effect in assay [1] is -0.915%; in assay [2], -50.6%.
`Cn1cc(CN2CCC3(CC(=O)N(c4ccc5c(c4)OCO5)C3)C2)cn1` (configuration not stated): the Percent Effect is 2.85% in assay [1] and -15.8% in assay [2].
Take `CS(=O)(=O)c1ccc(CNC(=O)N2CCC(C(N)=O)C2)cc1` (configuration not stated): the Percent Effect in assay [1] is -1.49%; in assay [2], -11.7%.
Regarding `Fc1ccc2[nH]c(C3CCCN3CCc3ccccn3)nc2c1` (configuration not stated), the Percent Effect in assay [1] was 7.64%; in assay [2] it was -16.2%.
Take `O=c1[nH]c2nc(N3CCSCC3)ncc2c(=O)n1-c1cccc(F)c1`: the Percent Effect is 13.7% in assay [1] and -14.3% in assay [2].
For `Cc1cc(C(=O)N2CCC(c3nccn3Cc3ccncc3)CC2)no1`, in that order: 10.1% and 4.34%.
In the same order, the values of `COCCCN1CCCN(C(C)c2nc(C3CC3)no2)CC1` (configuration not stated) are -9.76% and -23.4%.
